Experimental data: PubChem BioAssay
Activity calls are given as the source filed them.

Tests used:
Albumin (Bos taurus) = Albumin (Bos taurus) (UniProt P02769); experiment: bovine serum albumin binders on microarray, profiling panel, artefact control for SMM control protein annotation, biochemical, small-molecule microarray, Alexa647 label, 635/667 nm fluorescence (AID 1118); conditions: BSA-A647 binding, fluorescence 635 nm, higher = more signal;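 note: score merges 667 nm emission intensity and signal-to-noise per printed compound spot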
[1] = small-molecule microarray binders of probe aXIP, primary screen, biochemical, NeuroSMM set, 635/667 nm fluorescence (AID 1119); conditions: higher = more signal, called active from +8 up or from −8 down;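 note: probe is the protein aXip251-270 applied at 1 µg/mL to compound-printed slides; binding of probe to printed compounds measured as 667 nm fluorescence plus signal to noise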
[2] = small-molecule binders of probe aNOTCH3, primary screen, biochemical, small-molecule microarray, 635/667 nm fluorescence (AID 1120); conditions: higher = more signal;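 note: probe is a biotin-tagged antibody raised against NOTCH3 rather than NOTCH3 protein; score merges spot fluorescence near 667 nm with spot signal to noise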
[3] = small-molecule binders of probe aNOTCH2, primary screen, biochemical, small-molecule microarray, 635/667 nm fluorescence (AID 1121); conditions: higher = more signal;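 note: score merges feature fluorescence read at 667 nm with its signal to noise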
[4] = biological target: Carbonic anhydrase 2 (Homo sapiens) (UniProt P00918); experiment: CAII small-molecule binders, profiling panel, biochemical, small-molecule microarray, Alexa647-labelled CAII (AID 1122); conditions: CAII-A647 binding fluorescence, higher = more signal
[5] = COS7 lysate on small-molecule microarray, probe aHis, 635 nm (AID 1123); conditions: COS7 cell lysate, fluorescence, higher = more signal;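 note: z-score combines 667nm fluorescence intensity with signal-to-noise per printed compound spot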
[6] = compound binding in COS7 lysate, probe aLAP1, primary screen, cell lysate, small-molecule microarray (AID 1124); conditions: probe aLAP1, fluorescence, higher = more signal;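 note: lysate comes from COS7 cells expressing LAP1 and is applied at 0.3 µg/mL; score merges spot fluorescence near 667 nm with signal-to-noise over triplicate slides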
Sam68 (KHDRBS1) = experiment: Sam68 small-molecule binders, primary screen, biochemical, small-molecule microarray, 635 nm fluorescence (AID 1125); conditions: small-molecule microarray binding, higher = more signal;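 note: score merges 667 nm channel intensity with signal to noise over triplicate slides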
[7] = tested on: Chordin-like protein 2 (CHRDL2); experiment: CHRDL2 small-molecule binders, primary screen, biochemical, small-molecule microarray, 635 nm fluorescence (AID 1126); conditions: small-molecule microarray binding, fluorescence 635 nm; higher = more signal;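 note: printed compound slides probed with Chrdl2 protein at 4 µg/mL for 1 h at 4 C; score merges 667 nm emission intensity with signal to noise over three replicate slides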
[8] = biological target: Concanavalin-A (Canavalia ensiformis) (UniProt P02866); experiment: ConA small-molecule binders, primary screen, artefact control for SMM control protein annotation, biochemical, small-molecule microarray, Alexa647 label, 635 nm (AID 1127); conditions: ConA-A647 binding fluorescence, higher = more signal;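 note: z combines 667 nm emission intensity with signal-to-noise across three replicate slides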
Sequence of Concanavalin-A (Canavalia ensiformis) (P02866 whole entry, looked up): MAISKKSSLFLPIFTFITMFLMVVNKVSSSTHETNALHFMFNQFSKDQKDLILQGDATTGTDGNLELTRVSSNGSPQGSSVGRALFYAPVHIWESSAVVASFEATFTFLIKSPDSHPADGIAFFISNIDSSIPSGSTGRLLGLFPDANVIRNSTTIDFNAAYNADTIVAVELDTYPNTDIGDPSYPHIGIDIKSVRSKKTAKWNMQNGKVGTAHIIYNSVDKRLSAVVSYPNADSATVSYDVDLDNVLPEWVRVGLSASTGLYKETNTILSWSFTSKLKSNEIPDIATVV

Sequence of Albumin (Bos taurus) (P02769 whole entry, looked up): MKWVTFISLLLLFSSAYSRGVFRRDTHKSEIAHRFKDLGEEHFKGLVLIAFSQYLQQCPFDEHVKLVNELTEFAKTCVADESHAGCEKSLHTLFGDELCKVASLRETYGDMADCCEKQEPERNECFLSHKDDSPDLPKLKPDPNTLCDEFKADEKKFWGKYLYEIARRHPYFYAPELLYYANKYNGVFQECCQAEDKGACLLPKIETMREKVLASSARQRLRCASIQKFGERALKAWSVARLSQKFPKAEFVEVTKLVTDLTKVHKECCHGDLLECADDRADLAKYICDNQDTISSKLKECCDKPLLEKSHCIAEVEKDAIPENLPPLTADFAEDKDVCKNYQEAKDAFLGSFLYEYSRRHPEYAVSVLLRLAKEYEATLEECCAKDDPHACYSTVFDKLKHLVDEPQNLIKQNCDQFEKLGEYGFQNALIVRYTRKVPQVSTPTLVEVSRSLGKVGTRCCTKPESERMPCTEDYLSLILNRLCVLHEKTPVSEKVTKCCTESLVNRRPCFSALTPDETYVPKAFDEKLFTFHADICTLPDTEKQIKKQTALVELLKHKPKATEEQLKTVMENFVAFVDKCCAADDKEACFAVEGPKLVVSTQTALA

SMILES	composite z-score (Albumin (Bos taurus))	composite Z-score [1]	composite z-score [2]	composite z-score [3]	composite z-score [4]	composite z-score [5]	composite z-score [6]	composite z-score (Sam68 (KHDRBS1))	composite z-score [7]	composite z-score [8]
CO[C@H]1O[C@H](CO)[C@@H](OC(=O)Nc2ccccc2)[C@@H]2OC(=O)[C@@H](Cc3ccc4ccccc4c3)C/C=C/C[C@H](Cc3ccc4ccccc4c3)C(=O)O[C@@H]12	0.615	1.08 (inactive)	-0.0371	-0.146	0.324	1.38	0.313	1.21	0.34	0.983
CO[C@H]1O[C@H](CO)[C@@H](OC(=O)Nc2cccc(F)c2)[C@H](OC(=O)Nc2ccccc2)[C@H]1OC(=O)Nc1ccccc1	-0.225	0.0063 (inactive)	0.146	-0.0664	0.65	1.24	0.168	1.29	0.323	0.899
[N-]=[N+]=Nc1ccccc1C[C@@]1(C(=O)N2CCCCC2)N=C(c2ccc(OCCCO)cc2)O[C@@H]1c1ccccc1	0.782	0.219 (inactive)	0.107	0.111	0.398	2.37	0.677	1.22	-0.687	1.12
CN1C(=O)C2C=CC(C(O)c3c(F)cccc3Cl)N(NC(=O)OC(C)(C)C)C2C1=O (stereo not given)	0.972	2.18 (inactive)	-0.0362	0.109	0.572	2.75	0.67	1.22	-0.729	0.918
CCCCCN1CC=CC23O[C@@H]4C=CCOC(=O)[C@@H]4[C@H]2C(=O)N(C(C)CO)[C@@H]3C1=O (stereo not given in full)	0.755	-0.294 (inactive)	-0.403	-0.12	0.863	-0.284	-0.0739	-1.22	-0.811	-0.54
[N-]=[N+]=NCc1ccccc1[C@@H]1OC(c2ccc(OCCCO)cc2)=N[C@]1(CCS(=O)(=O)c1ccccc1)C(N)=O	0.0943	0.466 (inactive)	0.369	0.0703	0.637	3.29	0.247	1.28	1.1	0.971
C=CCC(OC(C)=O)[C@@H]1[C@@H](N(Cc2ccc(-c3cccc(C(F)(F)F)c3)o2)C(=O)c2cccc3ccccc23)c2cc(OCCCO)ccc2N1C(=O)Cc1ccc2ccccc2c1 (stereo not given in full)	0.426	0.111 (inactive)	-0.0465	-0.102	0.0886	0.58	-0.0395	0.153	0.421	-0.146
NC(=O)[C@@]1(Cc2ccccc2)N=C(c2ccc(OCCCO)cc2)O[C@H]1c1ccccc1	0.852	0.546 (inactive)	0.0276	0.0247	0.721	3.05	0.593	0.572	-0.643	0.737
C=CCNC(=O)[C@H]1[C@@H]2C(=O)O[C@@H](c3ccccc3)[C@@H](c3ccccc3)N2[C@@H](c2ccc(OCCO)cc2)[C@]12C(=O)Nc1ccc(C#CCC(C(=O)OC)C(=O)OC)cc12	0.629	0.612 (inactive)	0.116	0.0022	0.328	1.92	0.979	1.3	1.24	1.12
COC(=O)[C@H](Cc1ccccc1)N[C@H](/C=C/C1CC1)[C@@H](O)Cc1ccccc1	-0.115	0.448 (inactive)	0.392	-0.193	-0.36	0.369	-0.309	-0.56	-0.318	-0.811
O=C1OCC=C[C@H]2OC34C=CCN(Cn5nnc6ccccc65)C(=O)[C@H]3N(CCCCCO)C(=O)[C@@H]4[C@@H]12 (stereo not given in full)	-0.552	0.177 (inactive)	-0.211	-0.108	0.9	1.34	0.435	-0.171	-1.87	-0.727
COC(=O)c1c(CC[C@@H](CO)NC(=O)NCCc2c[nH]c3ccccc23)oc(C(=O)Cc2ccccc2)c1C(=O)OC	0.0018	-0.326 (inactive)	0.0842	-0.14	0.112	0.452	-0.161	0.583	0.149	0.467
O=C(NC1CC1)[C@@H]1c2ccccc2C(=O)N(C2Cc3ccccc3C2)[C@H]1c1ccc(CO)cc1	0.378	-0.358 (inactive)	-0.0166	0.0386	0.608	1.41	0.237	1.24	0.847	0.918
O=C(NCc1ccccc1)[C@@H]1c2ccccc2C(=O)N(C2Cc3ccccc3C2)[C@H]1c1ccc(CO)cc1	0.0732	0.0702 (inactive)	0.0711	-0.0249	0.767	1.35	0.0541	0.958	-0.357	0.899
CCCCC(O)C1C=CC2C(=O)N(C)C(=O)C2N1N1CCCCC1 (stereo not given)	0.843	0.257 (inactive)	0.291	0.0675	0.821	2.45	0.536	0.952	0.372	0.0635
O=C1O[C@@H](c2ccccc2)[C@@H](c2ccccc2)N2[C@@H](c3ccc(OCCO)cc3)[C@]3(C(=O)Nc4ccc(C#CC5=CCCCC5)cc43)[C@@H](C(=O)N3CCCCCCC3)[C@H]12	0.425	4.13 (inactive)	1.87	0.988	0.776	3.59	1.6	1.28	1.42	1.13
COCCCNC(=O)[C@@H]1c2ccccc2C(=O)N(Cc2ccccc2)[C@H]1c1ccc(CO)cc1	0.405	0.59 (inactive)	0.235	0.13	0.787	1.48	1.1	0.814	0.634	0.458

SMILES	composite z-score (Albumin (Bos taurus))	composite Z-score [1]	composite z-score [2]	composite z-score [3]	composite z-score [4]	composite z-score [5]	composite z-score [6]	composite z-score (Sam68 (KHDRBS1))	composite z-score [7]	composite z-score [8]
C=CCC(OC(C)=O)[C@@H]1[C@@H](N(Cc2ccc(-c3cccc(C(F)(F)F)c3)o2)C(=O)Cc2ccc(OC)cc2)c2cc(OCCCO)ccc2N1C(=O)c1ccc2ccccc2c1 (stereo not given in full)	0.268	-0.616 (inactive)	0.0423	-0.131	0.228	1.14	-0.0744	-0.651	-0.0916	-0.471
COc1cc2c(cc1OC)CN(C(=O)[C@H]1[C@@H]3C(=O)O[C@@H](c4ccccc4)[C@@H](c4ccccc4)N3[C@@H](c3ccccc3OCCO)[C@]13C(=O)Nc1ccc(C#CCCO)cc13)CC2	0.766	0.397 (inactive)	0.0268	-0.118	0.383	0.935	-0.0376	1.33	0.579	1.11
CCN(CC)c1ccc(N2CC=CC34O[C@@H]5/C=C\CCC(C)OC(=O)C5[C@H]3C(=O)N(CCCCCO)[C@@H]4C2=O)cc1 (stereo not given in full)	-0.295	-0.4 (inactive)	-0.222	-0.19	0.905	-1.05	-0.472	-2.57	-1.16	-2.12
O=C1NC(=O)C2C1C=CC(C(O)C1CC=CCC1)N2Nc1ccccn1 (stereo not given)	-0.459	0.945 (inactive)	0.137	-0.0272	0.79	0.793	0.643	0.231	1.05	0.497
CCOC(=O)C[C@H]1[C@H](OC(=O)c2cc3ccccc3oc2=O)[C@@H](NC(=O)CC(C)C)c2cc(OCCCO)ccc2N1C(=O)c1ccccc1	0.793	-0.081 (inactive)	-0.0044	-0.14	0.308	0.614	0.139	1.21	0.202	0.298
COCC(=C=CC[C@H](O)c1ccccc1OCCO)CCO	0.003	-0.325 (inactive)	-0.0048	-0.0475	0.774	0.969	0.162	0.853	-0.546	0.298
COC(=O)C[C@H]1O[C@@H](CCc2ccccc2)[C@@H](C)[C@@H]1[Si](C)(C)c1ccc(OC)cc1	-0.932	0.611 (inactive)	-0.268	-0.154	-0.394	-0.308	0.314	-1.1	0.323	-0.615
[N-]=[N+]=NCc1ccccc1[C@@H]1OC(c2ccc(OCCCO)cc2)=N[C@]1(CCS(=O)(=O)c1ccccc1)C(=O)N1CCCCC1	0.997	-0.228 (inactive)	0.739	-0.124	0.754	2.85	0.475	1.29	-0.59	1.17
COc1ccc([Si](C)(C)[C@@H]2[C@@H](CCn3cc([C@H](O)c4ccccc4)nn3)O[C@]3(C(=O)N(Cc4cccc(N5CCC5=O)c4)c4ccccc43)[C@H]2C)cc1	-0.185	-0.0405 (inactive)	-0.152	-0.0598	-0.105	0.288	0.0413	-0.233	0.422	0.0651
CCCCCCc1nc(-c2ccc(-c3ccc(Cl)c(Cl)c3)o2)cc2c1[Si](C(C)C)(C(C)C)O[C@H]2c1ccccc1	0.108	1.35 (inactive)	-0.292	-0.153	0.739	0.458	-0.418	-0.472	-0.517	-0.131
O=C(CS)NCCCCCNC(=O)[C@@H]1C[C@@H]2C(=O)NCC(=O)N2[C@@H]1c1cccc(OCCO)c1	0.57	0.498 (inactive)	-0.162	-0.125	0.179	1.61	0.783	0.459	0.656	0.324
O=C(NC1CC1)[C@@H]1c2ccccc2C(=O)N(Cc2cc(F)cc(C(F)(F)F)c2)[C@H]1c1ccc(CO)cc1	0.416	-0.0461 (inactive)	-0.182	-0.112	0.237	0.668	0.747	0.521	-0.791	0.0427
COC(=O)[C@@]1(Cc2ccc(F)cc2)[C@H]2c3cc(C(=O)N(C)C)n(Cc4ccc(C)o4)c3C[C@H]2CN1C(=O)c1ccccc1	-0.373	0.444 (inactive)	1.6	0.992	0.458	3.29	1.13	0.47	-0.852	-1.67
CCOC(=O)C[C@H]1[C@H](OC(=O)c2ccc(C(=O)c3ccccc3)cc2)[C@@H](NC(=O)Cc2ccc(OC)cc2)c2cc(OCCCO)ccc2N1C(=O)c1ccc2ccccc2n1	0.701	0.0505 (inactive)	-0.0445	-0.0868	0.151	1.34	0.493	1.09	-0.0473	0.818
C=CC[C@@]1(C(=O)N2CCCCC2)N=C(c2ccc(OCCCO)cc2)O[C@@H]1c1ccccc1N=[N+]=[N-]	0.82	-0.797 (inactive)	0.185	0.0497	0.443	2.41	-0.0724	1.29	-0.294	1.04
CCOC(=O)[C@H]1C/C=C/C[C@H](C(=O)OCC)C(=O)O[C@H]2[C@@H](OC)O[C@H](CO)[C@@H](OC(=O)c3ccc(Br)cc3)[C@@H]2OC1=O	0.184	0.38 (inactive)	0.037	-0.0956	0.397	0.306	0.435	-0.0942	0.406	0.205
